Source: PubChem (The Scripps Research Institute Molecular Screening Center)
Most compounds without a hit are left out; they make up all but 2.3% or so of the library.
CHO-K1 Ca antag – counter-screen for M1 antagonists: effect in parental CHO-K1 cells; ATP-induced calcium, Fluo-8 fluorescence; inhibition, % at 3 µM; 360,000 tested, 0.6% active; AID 602250;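 active means inhibition above a per-plate cutoff, the plate's mean sample inhibition plus 3 SD, cut at about 24% in these data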
CHRM1 PAM – human M1 muscarinic receptor positive allosteric modulators, primary screen, CHO-K1 cells, Fluo-8 calcium fluorescence, 1536-well; Muscarinic acetylcholine receptor M1 (Homo sapiens), P11229; CHO-K1 hM1, ACh EC20; 0% = ACh EC20, 100% = maximal ACh; 360,000 tested, 0.088% active; activation, % at 3 µM; in the data active means activation above about 19%, passing the limit was not always enough
Target sequence (P11229 whole entry, looked up): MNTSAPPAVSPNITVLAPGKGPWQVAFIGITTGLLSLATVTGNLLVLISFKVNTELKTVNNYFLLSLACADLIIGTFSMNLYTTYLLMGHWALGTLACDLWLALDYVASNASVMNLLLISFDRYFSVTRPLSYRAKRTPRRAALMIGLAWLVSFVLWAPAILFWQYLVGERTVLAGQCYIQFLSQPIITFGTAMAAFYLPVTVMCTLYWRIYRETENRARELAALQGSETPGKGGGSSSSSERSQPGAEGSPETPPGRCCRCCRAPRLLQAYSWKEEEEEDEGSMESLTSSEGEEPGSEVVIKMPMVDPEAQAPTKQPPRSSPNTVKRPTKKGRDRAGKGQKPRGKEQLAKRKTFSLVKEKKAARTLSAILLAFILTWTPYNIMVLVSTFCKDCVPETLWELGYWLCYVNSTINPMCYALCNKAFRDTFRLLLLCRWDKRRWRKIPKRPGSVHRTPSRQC
M1 PAM parental – nonselective calcium activators in parental CHO-K1 cells, primary screen, counter-screen for M1 PAM project, cell-based, Fluo-8 calcium fluorescence, full deck, 1536-well; ATP EC20; 0% at ATP EC20, 100% at ATP max; activation, % at 3 µM; 360,000 tested, 0.02% active; AID 602247, 2012;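 active means activation above the run cutoff, the mean activation of all test compounds plus 3 SD, cut at about 40% in these data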;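 further: peak over basal fluorescence ratio in a 140 s read after ATP addition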
M1 ag – human M1 muscarinic receptor agonists, primary screen, Fluo-8 calcium fluorescence, CHO-K1 cells, HTS. CHO-K1 hM1, agonist mode; 0% DMSO, 100% acetylcholine EC100. activation, % at 3 µM. 360,000 tested, 0.33% active;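 active means activation above the run's mean compound activation plus 3 SD, cut at about 16% in these data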;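 further: peak over basal fluorescence ratio within a 140 s kinetic read after compound addition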
M1 ag parental – counter-screen for M1 agonists: effect in parental CHO-K1 cells; Fluo-8 calcium fluorescence; scaled to maximal ATP response, vehicle zero; activation, % at 3 µM; 360,000 tested, 0.48% active; in the data active means activation above about 15%;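 further: untransfected CHO-K1 host cells lacking M1 receptor as counterscreen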
M1 antag – human M1 muscarinic receptor antagonists, primary screen, CHO-K1 cells, Fluo-8 calcium fluorescence, 1536-well; CHO-K1 hM1, ACh EC80 antagonist; inhibition, % at 3 µM; 360,000 tested, 1.3% active; AID 588852, 2011; Muscarinic acetylcholine receptor M1 (Homo sapiens), P11229;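 active means percent inhibition above its own plate's cutoff, namely the mean of that plate's compound wells plus 3 SD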;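 further: peak over basal fluorescence ratio during 140 s after agonist addition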
Of the large screens only hits and unclear results are named; the others gave an inactive call.

COc1ccccc1C(CNC(=O)c1cccc(NS(=O)(=O)c2ccc(C)c(F)c2)c1)N(C)C (stereo not drawn)	M1 antag 85
Cc1cc2c(cc3c(=O)n(CC(=O)NCCCN4CC(C)CC(C)C4)ncn32)s1 (stereo not drawn)	none
CC(C)Oc1ccccc1OCCN(C)C	none
Cn1nc(CC(=O)Nc2ccc3c(c2)OCCO3)c2ccccc2c1=O	CHO-K1 Ca antag 27, M1 antag 31
CCOC(=O)C1CCCN(CCC(=O)Nc2cc(C)cc(C)c2)C1 (stereo not drawn)	M1 ag 21.4
Oc1ccc(Cl)cc1C=Nc1ccc2c3c(cccc13)CC2	CHO-K1 Ca antag 32, M1 ag 22, M1 ag parental 44
CCN(CC)CCNC(=O)c1cc(S(=O)(=O)N2CCc3ccccc32)cn1C	none
Cc1ccc2cc(CN(Cc3cccs3)Cc3nnnn3CC3CCCO3)c(=O)[nH]c2c1C (stereo not drawn)	CHO-K1 Ca antag 24
CCN1CCN(CC(O)COC(c2ccccc2)c2ccccc2C)CC1 (stereo not drawn)	none
CC(C)C1C(=O)N(Cc2cn(CCC3OCCCO3)nn2)CCS(=O)(=O)N1Cc1ccc(-c2ccc(Cl)c(Cl)c2)cc1 (stereo not drawn)	none
COC(=O)CCC(=O)N1CCOCCOCCOCC1	M1 ag parental 16
COc1cc(C(C)=O)ccc1OCCCN1CCC(Cc2ccccc2)CC1	M1 antag 43.8
COc1cc(NC(=O)COc2cccc3c2OC(C)(C)C3)cc(OC)c1OC	M1 ag parental 18.3
COCCN1CCc2[nH]c(=S)[nH]c(=O)c2C1	none
O=C(Nc1ncccc1O)c1ccc(Cl)c(S(=O)(=O)N2CCCCCC2)c1	none
CC(Oc1cccc(Cl)c1)C(=O)N(C)CC(=O)Nc1ccc(N2CCOCC2)cc1 (stereo not drawn)	none
O=C(c1cc(-c2ccc(Cl)cc2Cl)on1)N1CCN(C(=O)c2ccco2)CC1	CHO-K1 Ca antag 24.5
CC(C)C[C@H]1CNC(=S)N1CC1CCN(CCCCc2ccccc2)CC1	M1 antag 51.7
CC(C)(C)C(=O)Nc1ccc(/C=C/C(=O)c2ccco2)cc1	none
O=[N+]([O-])c1ccccc1CN1CCN(S(=O)(=O)Cc2ccccc2)CC1	none
CCc1ccccc1NC(=O)N1C2CCCC1CC(NC(=O)C(C)(C)C)C2 (stereo not drawn)	M1 antag 47.8
COc1ccc(Cl)cc1C(=O)NNC(=O)CNC(=O)c1ccco1	none
COc1ccc(C[C@H]2CN3C(=NC[C@H]3C)N2CCNC(=O)c2ccc(C)c(Br)c2)cc1	M1 antag 76.1
CCC(C)(C(=O)NC1CCCC1)N(Cc1cccs1)C(=O)c1ccc2c(c1)OCO2 (stereo not drawn)	M1 ag parental 16
COc1ccc(CNCc2ccco2)cc1OCc1ccccc1	none
CCn1c(C)c(C(C)=O)c(N2CCN(c3ccccc3)CC2)nc1=S	none
CCn1c(=O)c(C(=O)CN(C)CC(=O)Nc2ccccc2Br)c(N)n(Cc2ccccc2)c1=O	none
O=C(NCC1CCCO1)C(c1ccc(F)cc1)N(C(=O)Cn1nnc(-c2ccc(F)cc2)n1)c1cccc(O)c1 (stereo not drawn)	M1 antag 36
C=CCN(CC=C)Cc1c(O)ccc2c(=O)c(-c3ccccc3)coc12	none
Cc1ccc(NC(=O)c2cc(-c3cc(C)c(C)cc3O)n[nH]2)cc1C	CHRM1 PAM 28
CCOC(=O)N1CCN(C(=S)Nc2cccc(C)c2)CC1	M1 ag 19.2
COc1ccc(S(=O)(=O)N2CCC(C(=O)NCc3ccncc3)CC2)cc1OC	none
Cc1ccc(C)c(CC(=O)N2CCCC(c3cc(C(=O)Nc4ccccc4Cl)no3)C2)c1 (stereo not drawn)	none
COc1ccc(C2/C=C\CN(C(=O)C3CC3)CC(=O)N2Cc2ccc(F)cc2)cc1 (stereo not drawn)	CHO-K1 Ca antag 25
CC(C)c1c(C(=O)N/N=C/c2ccsc2)nnn1-c1nonc1N	M1 ag 27.8, M1 ag parental 22.3
COc1ccc(CCC(=O)OCC(=O)Nc2sccc2C(N)=O)cc1	CHO-K1 Ca antag 33.6, M1 ag parental 15.7, M1 antag 38.9
COCCN(C(=O)c1ccc2c(c1)C(=O)N(c1ccccc1Cl)C2=O)c1c(N)n(CC(C)C)c(=O)[nH]c1=O	none
O=C(CC1SC(N2CCCC2)=NC1=O)Nc1ccc(C(=O)NCCOc2ccccc2F)cc1 (stereo not drawn)	none
O=C(Cc1ccccc1)Nc1scc(-c2ccccc2)c1C(=O)N1CCOCC1	none
COC(C[C@@H]1O[C@H]1C(=O)COCc1ccccc1)OC	CHRM1 PAM 30
CCN1CCN(CC(=O)N2c3ccccc3Sc3ccccc32)CC1	M1 antag 76.3
Cc1ccccc1N1C(=O)C2ON(c3ccccc3)C(c3ccco3)C2C1=O (stereo not drawn)	M1 ag parental 16
CC(=O)c1ccc(C(=O)NC2CCCN(Cc3ccccc3F)C2)cc1 (stereo not drawn)	none
O=c1[nH]c(-c2ccccc2)nc(CN2CCCCC2)c1O	CHRM1 PAM 29.2
Cc1cccc2nc(-c3cccc(NC(=O)c4ccc(Cl)cc4)c3)cn12	none
Nc1ccc2c(c1)Cc1cc([N+](=O)[O-])ccc1-2	M1 ag parental 26.4
COc1ccc(C(CNC(=O)c2ccc(Cl)c(NC(=O)c3cccs3)c2)N2CCCC2)cc1 (stereo not drawn)	M1 antag 46
O=C(CNC(=O)C1CC(=O)N(c2cccc3ccccc23)C1)Nc1ccccc1Br (stereo not drawn)	none
OC(COC(c1ccccc1)c1ccccc1)CN1CCCCC1 (stereo not drawn)	none
COc1ccc(C(=O)Nc2ccc3c(c2)OCO3)cc1S(=O)(=O)N1CCOCC1	none
Cc1cc2ccccc2cc1C(=O)c1ccccc1	CHRM1 PAM 27.6
O=C(CC[C@H]1O[C@@H](n2cnc3c(NC(=O)c4ccccc4)ncnc32)[C@H](O)[C@@H]1O)NCC1CCN(Cc2ccccc2)CC1	CHO-K1 Ca antag 23.8
COC(=O)CNC(=O)COC(=O)/C=C/c1ccc2ccccc2n1	M1 ag parental 16
COC(=O)CCN(C(=O)c1ccc(N2CCCCC2)c([N+](=O)[O-])c1)c1ccccn1	M1 ag parental 20
O=C(C[C@H]1C[C@H](C(=O)N2CCCCC2)[C@@]2(CCc3ccccc3)c3[nH]c4ccc(Cl)cc4c3CCN2C1=O)NCc1cccc(C(F)(F)F)c1	none
N=C(N)SCc1ncccc1O	none
Cc1nonc1NC(=O)CSc1nc2ccc(Cl)cc2[nH]1	CHO-K1 Ca antag 34
COc1cc(OC)c(N(C)C(=O)CCNC(=O)Cn2cnc3ccccc3c2=O)cc1Cl	none
